Screens as filed in PubChem.
The list is not random: actives were taken first. Their share in the collection is about 2.9%.
DRD3 agonist = qHTS of D3 Dopamine Receptor Agonist: qHTS; D3R DiscoveRx beta-arrestin cells, luminescence, 90 min; max activation, %; actives 0.58% (n = 410,000); AID 652048, 2013; in the data active = max activation above about 30%
Target sequence (P35462 whole entry, looked up): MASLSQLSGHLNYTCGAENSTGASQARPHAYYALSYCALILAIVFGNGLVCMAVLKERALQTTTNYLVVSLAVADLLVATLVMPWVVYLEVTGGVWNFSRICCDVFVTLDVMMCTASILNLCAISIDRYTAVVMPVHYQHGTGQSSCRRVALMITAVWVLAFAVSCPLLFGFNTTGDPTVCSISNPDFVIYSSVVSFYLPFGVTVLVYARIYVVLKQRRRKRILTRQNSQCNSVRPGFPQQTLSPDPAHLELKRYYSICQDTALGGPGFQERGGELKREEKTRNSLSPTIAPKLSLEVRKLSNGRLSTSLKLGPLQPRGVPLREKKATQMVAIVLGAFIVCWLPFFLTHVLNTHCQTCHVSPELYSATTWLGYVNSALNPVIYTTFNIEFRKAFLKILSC
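Agonist-mode cell screen: cells plated at 1500/well and incubated overnight at 37 °C, then exposed to library compounds for 90 min at 37 °C. Detection reagent was added for 30–60 min at room temperature, and luminescence was read.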
DRD3 antagonist = qHTS of D3 Dopamine Receptor Antagonist: qHTS | D(3) dopamine receptor (Homo sapiens), P35462 | D3R cells, DiscoveRx beta-arrestin luminescence, antagonist mode; hits give low values | max response, negative = inhibition, % | actives 2.5% (n = 360,000); in the data active = max response below about -50%; inconclusive = no clear call, values can overlap the other calls
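Cells plated overnight at 1500 cells/well, then exposed to library compounds with dopamine controls for 90 minutes at 37 degrees C. DiscoveRx reagent added for 30–60 minutes at room temperature; luminescence read, quantitative HTS format.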
TRPML1 inh = qHTS for Inhibitors of the Human Mucolipin Transient Receptor Potential 1 (TRPML1). Mucolipin-1 (Homo sapiens), Q9GZU1. TRPML1-inducible cells, Ca2+ dye fluorescence, FDSS; hits give low values; inhibition of EC80 agonist-evoked calcium signal. activity change, negative = inhibition, % (concentration not given with the values). actives 0.02% (n = 390,000); in the data active = activity change below about -50%; inconclusive = between about -30% and that limit;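 note: stimulus is agonist 54-4 at its EC80 concentration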
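Calcium fluorescence in TRPML1-DL cells induced overnight with Tet: a 110 s read after compound pin addition, then a 110 s antagonist read after challenge with 54-4 at 4 uM final (EC80).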
TRPML1 agonist = qHTS for Agonists of the Human Mucolipin Transient Receptor Potential 1 (TRPML1) | TRPML1-expressing cells, Ca2+ dye fluorescence, FDSS | actives 0.12% (n = 410,000) | Mucolipin-1 (Homo sapiens), Q9GZU1 | activation, % (concentration not given with the values) | AID 624414, 2012; in the data active = activation above about 50%; inconclusive = mostly about 30% to 49%
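Tetracycline-induced TRPML1-DL cells are seeded and incubated overnight before loading with a no-wash Ca2+ dye and quencher. Agonist activity is taken from the 110 s fluorescence read following compound pin-transfer on an FDSS, before EC80 54-4 challenge.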
Hits are given with their value; n = inactive; u = inconclusive; x = not tested or not shown; ! = not active in a repeat.

SMILES | DRD3 agonist | DRD3 antagonist | TRPML1 inh | TRPML1 agonist
CN(C)c1ccc(/C=C/c2ccnc3ccccc23)c(F)c1 | x | x | x | n
Cc1cc(Cl)cc(C)c1OCCNCc1ccccc1 | n | u | n | n
O=C(c1cn(-c2ccccc2)nc1-c1cccs1)N1CCN(c2ccccc2)CC1 | 31 | n | n | n
CC(NC(=O)C12CC3CC(CC(C3)C1)C2)c1ccc2c(c1)OCCO2 (configuration not stated) | 32 | n | n | n
Oc1ccc(C[C@H]2CN([C@@H](Cc3ccc(O)cc3)CN3CCC[C@@H]3CN3C(=S)NC[C@@H]3Cc3ccccc3)C(=S)N2CCc2ccccc2)cc1 | n | -53 | n | n
O=C(OCCN1CCCCC1)c1ccc(Cl)cc1 | n | -78.2 | n | n
Cc1cc(C)c(C#N)c(N2CCN(Cc3ccccc3)CC2)n1 | n | -92.8 | n | n
COc1ccc(OCC(=O)Nc2nnc3n2CCS3)cc1 | n | x | n | n
CC[C@]12c3[nH]c4ccccc4c3CCN1C(=O)C(CC(=O)NCCCOC)C[C@@H]2C(=O)N1CCN(C(=O)C2CC2)CC1 (some centres not stated) | n | n | n | n
CCOC(=O)C1=C(Cc2ccc(F)cc2)C(=O)c2ccccc2C1=O | n | -100 | n | n
CCOc1ccccc1CNc1ncnc2c1nc1n2CCCC1 | n | x | n | n
CCOC(=O)C1=C(C)OC(N)=C(C#N)C1c1ccccc1 (configuration not stated) | n | n | n | n
Cc1cc(Cl)ccc1NC(=O)C1CCN(c2nnc(-n3c(C)ccc3C)s2)CC1 | n | x | n | n
COc1ccc2c(c1)CCC1C2=NN(/C(C)=C/C(C)=O)C1c1cccc(F)c1 (configuration not stated) | n | -58.0 | n | n
O=C(Nc1ccc2oc(-c3ccncc3)nc2c1)c1c(F)c(F)c(F)c(F)c1F | n | -66.0 | n | n
CCOC(=O)c1cnc(N2CCN(c3ccc(C)cc3C)CC2)c2ccccc12 | n | x | n | n
CCc1ccc(NC(=O)[C@@H](NC(=O)[C@@H]2Cc3ccccc3CN2)C(C)CC)cc1 (some centres not stated) | n | u | n | n
Brc1ccc(C2C=Cc3ccccc32)cc1 (configuration not stated) | x | x | x | n
O=C(NCCC1=CCCCC1)c1[nH]c(C(F)(F)F)nc1-c1ccccc1 | 112.2 | n | x | n
CCCOC(=O)NC(CC)COC(=O)Nc1cc(C)ccc1C (configuration not stated) | n | -87 | n | n
OC1(c2ccc(Cl)cc2)CCN(Cc2cn[nH]c2-c2ccccc2)CC1 | n | -97.6 | n | n
CCCc1nnc(NC(=O)CCC(=O)N2CCN(CCn3c(C)ccc3C)CC2)s1 | n | n | n | n
O=C(NCC1COc2ccccc2O1)c1cccc(S(=O)(=O)N2CCOCC2)c1 (configuration not stated) | n | -61.4 | n | n
OC(COc1ccc(Cl)cc1)CN1CCC(Cc2ccccc2)CC1 (configuration not stated) | n | -76 | n | n
COc1cc(-c2cc(C(=O)N(C)Cc3ccccc3)c3ccccc3n2)cc(OC)c1OC | 32 | n | n | n
SMILES | DRD3 agonist | DRD3 antagonist | TRPML1 inh | TRPML1 agonist
CC(COc1ccccc1)NN (configuration not stated) | 67.1 | x | x | x
CC(C)c1ccccc1NC(=O)CNCCOc1ccccc1F | 44 | u | n | n
COc1ccc(-c2nc3sc(CCNC(=O)C(=O)Nc4ccccc4C#N)c(C)n3n2)cc1 | n | x | n | n
COc1ccc(C(CNC(=O)CCNS(=O)(=O)c2ccc(Br)cc2)N2CCCC2)cc1 (configuration not stated) | n | -50.4 | n | n
O=C(CN1CCCCC1)N1CCCc2ccccc21 | n | -82.3 | n | n
CCc1ccc(NC(=O)Cn2nnc(-c3ccccc3N)n2)cc1 | 80 | x | n | n
NC(=S)n1[nH]c(-c2ccc([N+](=O)[O-])cc2)c(N=Nc2ccc(Cl)cc2)c1=O | n | n | n | n
CCOc1cc2[nH]c(=O)n(CCCC(=O)N3CCN(c4ccc(OC)cc4)CC3)c(=O)c2cc1OCC | 30.4 | x | n | n
O=C(CCN1C(=O)c2ccccc2S1(=O)=O)N1CCN(c2ccc(F)cc2)CC1 | n | n | n | n
CCOc1ccc2oc(C(=O)OCC(=O)NC3CC3)c(C)c2c1 | n | n | n | n
CCc1ccccc1OCCCCN1CCCC1 | n | u | n | n
O=C(NC1CCN(Cc2ccccc2)CC1)c1ccc(Cn2c(=S)[nH]c3ccc(N4CCOCC4)cc3c2=O)cc1 | n | -71.3 | n | n
CCOC(=O)c1ccc(NC(=S)Nc2ccc(C)cc2)cc1 | n | n | n | n
O=C(N/N=C/c1ccc(OC(F)F)cc1OC(F)F)c1ccc(Br)cc1 | n | -88 | n | n
Cc1onc(-c2c(Cl)cccc2Cl)c1C(=O)NCC1CCCO1 (configuration not stated) | n | -105 | n | n
O=C(CCS(=O)(=O)Cc1ccccc1)Nc1nc2c(s1)CCCC2 | n | -103 | n | n
COc1ccc(-c2nc3cccc(C)n3c2Nc2ccc(C)cc2)cc1 | x | x | x | n
CN(C)CCCNc1cc(N2CCN(C3CCCCC3)CC2)c2noc3c2c1C(=O)c1ccccc1-3 | n | x | n | n
c1ccc2c(OCCCCN3CCOCC3)cccc2c1 | n | -60 | n | n
CCN1CCN(Cc2ccc(NC(=O)c3cc(NC(=O)C(=O)c4c[nH]c5ccccc45)cc(OC)c3)cc2C(F)(F)F)CC1 | n | -54 | n | n
CC(/C=C1\SC(=S)N(NC(=O)c2ccc(C)cc2)C1=O)=C\c1ccccc1 | n | -51.9 | n | n
O=C(CN1CCCCC1)Nc1cccc(Br)c1 | n | -63.2 | n | n
CC1CCN(C2=NC(=O)/C(=C/c3ccccc3F)S2)CC1 | n | n | n | n
Cc1cc(OCC(O)CN2CCN(c3cccc(Cl)c3)CC2)ccc1Cl (configuration not stated) | n | x | n | n
O=C1[C@H](Cc2ccccc2)NC/C=C\C[C@H](c2ccc(Cl)cc2)N1Cc1ccc(Cl)cc1 | x | x | x | n
SMILES | DRD3 agonist | DRD3 antagonist | TRPML1 inh | TRPML1 agonist
CCOC(=O)c1sc2ccccc2c1S(=O)(=O)Nc1c(C)cccc1C | n | x | n | n
O=C(O)c1ccccc1[O-].O=C(O)c1ccccc1[O-].[Zn+2] | n | x | x | x
COc1ccc(OC)c(-n2c(-c3cc(-c4ccc(F)cc4)n[nH]3)n[nH]c2=S)c1 | n | -81 | n | n
COc1ccc(-c2nnn(CC(=O)N3CCN(c4ccc(F)cc4)CC3)n2)cc1 | n | n | x | x
COc1ccc(C(CNC(=O)COc2cccc(C(F)(F)F)c2)N2CCCC2)cc1 (configuration not stated) | n | -106.9 | n | n
CN(C)c1ccc(/C=C/c2ccnc3cc(Cl)ccc23)cc1 | x | x | x | 105
CCSc1nnc(NC(=O)c2ccccn2)s1 | n | -83.8 | n | n
c1ccc(Nc2nc(N3CCOCC3)nc(N3CCOCC3)n2)cc1 | n | u | n | n
Cc1c(Cl)cccc1NC(=O)Nc1ccc2snnc2c1 | n | x | n | n
